Experimental data from the supplement of paper PMC3334620.
Over roughly 33,000 sequences, “E-score (-0.5 to 0.5)” has its median near -0.043; the highest 2% begin near 0.37. The sample as a whole holds a higher share of the highest values than the screen did.

Target: T1, Upc2 (UniProt Q12151)
T1 sequence: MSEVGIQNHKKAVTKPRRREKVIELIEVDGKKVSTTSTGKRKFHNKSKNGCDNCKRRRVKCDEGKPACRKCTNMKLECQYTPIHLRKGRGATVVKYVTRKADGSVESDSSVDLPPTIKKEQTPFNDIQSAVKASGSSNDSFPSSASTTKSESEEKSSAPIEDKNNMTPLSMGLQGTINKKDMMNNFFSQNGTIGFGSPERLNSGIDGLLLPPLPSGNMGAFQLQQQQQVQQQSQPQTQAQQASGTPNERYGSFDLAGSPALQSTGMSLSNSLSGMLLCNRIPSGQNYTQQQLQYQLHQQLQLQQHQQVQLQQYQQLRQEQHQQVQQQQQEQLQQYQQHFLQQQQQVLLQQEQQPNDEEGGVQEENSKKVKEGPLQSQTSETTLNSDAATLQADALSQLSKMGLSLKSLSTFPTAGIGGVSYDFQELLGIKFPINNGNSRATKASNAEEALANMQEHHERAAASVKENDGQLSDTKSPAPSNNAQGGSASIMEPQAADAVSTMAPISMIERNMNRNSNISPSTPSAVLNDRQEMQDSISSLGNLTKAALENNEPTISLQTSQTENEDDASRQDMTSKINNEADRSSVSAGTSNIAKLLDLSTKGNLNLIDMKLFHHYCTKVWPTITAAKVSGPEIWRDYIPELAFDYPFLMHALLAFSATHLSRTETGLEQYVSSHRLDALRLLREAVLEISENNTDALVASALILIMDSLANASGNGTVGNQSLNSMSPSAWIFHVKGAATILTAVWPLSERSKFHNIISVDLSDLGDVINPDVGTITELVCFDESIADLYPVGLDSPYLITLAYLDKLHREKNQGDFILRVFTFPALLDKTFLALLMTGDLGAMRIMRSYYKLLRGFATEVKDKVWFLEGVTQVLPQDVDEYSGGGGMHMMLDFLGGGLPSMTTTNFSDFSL
Assay: PBM E-score (8-mer binding enrichment) (E-score (-0.5 to 0.5)); higher = stronger / more preferred TF binding
Conditions: protein concentration: 200 nM; construct: GST-full length
Experimental: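 Universal 'all 10-mer' protein binding microarrays (Agilent AMADID 015681) probed with GST-tagged S. cerevisiae TFs (full-length or DBD) made by in vitro transcription/translation (PURExpress), about 100-200 nM. Bound TF was detected with fluorescent anti-GST. Each ungapped 8-mer (which stands for itself and its reverse complement) is scored by the PBM enrichment score (E-score), a modified Wilcoxon-Mann-Whitney statistic from -0.5 to +0.5, computed with the Universal PBM Analysis Suite. Scale: above 0.35 generally sequence-specific binding.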

Sequence | PBM E-score
TACGACTA | 0.437
CCGAGATC | 0.018
ACCCTCTG | -0.236
ATGAACGG | 0.261
TCGTATCA | 0.463
AGTTACGG | 0.0766
ACCGTCGC | 0.233
ATTGGATG | 0.03
ATTGCTGG | -0.0945
CATTCGTA | 0.416
CTATTGAC | -0.166
ATTGTACA | -0.0603
AAGTCGTC | 0.121
GGAACGAA | 0.464
TCGTACGA | 0.471
GCTTCGCA | 0.186
CCTTAACG | 0.38
CTCGTTCC | 0.479
GTCGTAGA | 0.386
GGGTACGA | 0.465
ACCGATAG | -0.0483
CACAAACA | -0.0461
CTATGGAG | -0.173
ATCGCTTA | 0.364
CCGATCTC | -0.136

Sequence | PBM E-score
GGTATGCA | -0.00862
CCCTCGGA | 0.195
GGATCGAC | -0.14
GTGAGAAC | -0.188
GAACTGGC | -0.158
GTGTCGTA | 0.44
ATTGGACA | -0.0219
CTAACGAC | 0.279
ATCGATAG | -0.0178
CTTCATAA | -0.121
ATTATACA | 0.0589
CTTCGTCC | -0.316
GGACCTAC | 0.0699
AACGTAAC | 0.245
GTTACGAA | 0.409
ATGTATAA | 0.0845
AGACGAAA | 0.196
AAAATCTG | -0.0273
TACGTATA | 0.423
CATCTTCA | -0.263
TCAAACGA | 0.471
ACAAGCTC | -0.0437
AATATACA | 0.0677
AGTCGTGA | -0.0656
TAGGCAAA | -0.108

Sequence | PBM E-score
AGGTCGTG | 0.0575
ACATACGG | 0.354
TCCAGCCA | -0.231
GGTGACTA | -0.0935
TCGAGAGA | 0.0401
AGAACGTC | -0.066
GCCGTAGA | 0.189
TCCTACGA | 0.256
CACGTATA | 0.433
AGCGTTTC | 0.0667
CGACCAGA | 0.0386
CCTCGTAC | 0.477
AAACGACA | 0.479
GCGAGTTA | 0.116
CCCTAGCA | -0.26
ACAAATTC | -0.0428
AGTACCTA | -0.109
AAACGTAC | 0.33
ACGATCGC | 0.352
GGCGTTGA | -0.0389
GTTTACGA | 0.471
CACTGACG | -0.152
TACGAGCA | 0.465
ACACGGGA | -0.129
CGATCGAA | 0.24

Sequence | PBM E-score
TGTACCAA | 0.03
CAGGTGAG | -0.277
CGTTCCGC | 0.385
GCGAAAAA | 0.148
ACCATACC | -0.0989
GAACCATA | -0.072
GACGAAAA | 0.177
CGTAGGGA | -0.0318
ACTCGTTA | 0.35
ACCGTAGG | -0.135
ACACGCTC | 0.0594
AGTAAAAG | 0.168
AGACTGCG | -0.17
CCTGAACC | -0.146
CCGATACC | -0.00432
CCAAGTGG | -0.186
AACCTCGT | 0.372
ACTTCACG | 0.0222
ACCTCGTA | 0.462
ATCGATCA | 0.0619
AACATTGT | 0.0538
AACGACAT | 0.432
ACGAGATC | 0.408
AGAGTGCC | -0.209
CGGATACC | 0.0516

Sequence | PBM E-score
ATATCTAG | -0.0547
AAATACGC | 0.212
ACGAAACG | 0.403
AAAGGTGT | 0.0174
AAACGGCG | 0.401
CGTAAACC | 0.364
GGTCGTTA | 0.358
AGCGTATC | 0.166
ACTACCAG | -0.0238
ATGGACCA | 0.0213
CGTACAGC | 0.446
CCGAGCCG | 0.106
ATGCGACG | 0.306
CAGTACGA | 0.411
AGTACCCC | -0.00507
CGACACAG | 0.122
AGTATAAC | 0.172
CGTTCGTA | 0.45
AAAAGGGA | -0.2
ACATAACG | 0.116
AAGGTCAG | -0.239
GCATACCA | 0.00545
GTTTACAA | 0.164
ATTTCGTG | 0.0688
AGGTACGG | 0.354

Sequence | PBM E-score
ACGAGTGG | 0.295
ACGTATAA | 0.437
TACGAGTA | 0.453
CGTGCTTC | 0.014
GGTAAAGA | 0.0863
CTGTATAA | 0.156
CCTGGCAA | -0.125
GCGTACTA | 0.0874
AACAAACG | 0.353
ATACGAAA | 0.47
ATACGATG | 0.473
AACATACG | 0.39
CCGTTCCG | 0.323
GTTAGCGA | 0.194
CGCGTAGA | 0.165
AACCGGTT | 0.107
CACCATGC | -0.295
CGTTGTTA | 0.0821
GCTAGTGA | -0.115
ACGTCGTG | 0.0636
ATCGAGGG | -0.0211
CTTCACGC | 0.0017
AGCGTTTG | 0.149
TCACGTAA | 0.0344
AATTTGTC | 0.0333

Sequence | PBM E-score
GTATAATA | 0.375
ACTCAGTC | -0.097
AAGACTCA | -0.172
CTGAGCTA | -0.0866
GACGATAC | 0.124
AGACGAGG | 0.215
ACGAGGGA | 0.364
TAGAACGA | 0.383
GTAACCGA | 0.322
CTTAGCGC | 0.126
GGTTCGAA | 0.0921
ACTCTAGC | -0.12
ACGCTAGG | -0.165
CGTATAGA | 0.48
GATTCGGA | 0.11
ATACGAGC | 0.489
AGTTCCGC | 0.0626
CACGAGGA | 0.0675
AATCGTAA | 0.368
CGCTCAGA | 0.121
AACTCGTG | 0.178
GGTACGCA | 0.252
AGTCTTTA | -0.0445
CTCAGCTC | -0.114
